This note sets out measurements from PubChem BioAssay (Tox21).

Assay [1] in a line: qHTS assay to identify small molecule antagonists of the estrogen related receptor signaling pathway with the pleiotropic PPARgamma coactivator (PGC) from Tox21 10K library - cell viability counter screen (AID 1224840; active = well fitted cell-killing curve with a large enough effect in the repeat runs, not every such curve was filed as active; also: nearly all actives have a fitted effect of over 40% in size). The method, boiled down: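 Fluorescence read-out of CellTiter-Fluor viability reagent, added after cells had been exposed to compound in DMSO for 17.5 h at 37 C; 30 min development at 37 C/5% CO2. Cells: PGC/ERR line, 2,000/well.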
A general note: In qHTS, concentration-response curves come from the screen itself.

Assay [2] in a line: qHTS assay to identify small molecule agonists of the estrogen related receptor signaling pathway with the pleiotropic PPARgamma coactivator (PGC) from Tox21 10K library (AID 1224842; active = well fitted curve in the direction sought with a large enough effect in the repeat runs; an effect the other way counts as inactive or inconclusive; also: nearly all actives have a fitted effect of over 15% in size). The method, boiled down:
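PGC/ERR reporter cells (NTP line) were seeded 2,000 per well, rested 6 h at 37 C/5% CO2, then pin-dosed with compounds in DMSO for 18 h at 37 C; luciferase read by One-Glo luminescence after 30 min at room temperature.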

The target in assay [3] is Thyrotropin receptor (Homo sapiens) (UniProt P16473). The assay is described as follows: qHTS assay to identify small molecule agonists of the thyroid stimulating hormone receptor (TSHR) signaling pathway (AID 1224843). Also: nearly all actives have a fitted effect of over 45% in size. The method, boiled down: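 Using 15 concentrations per compound in triplicate, cAMP production was monitored in TSHR-HEK293 cells after 30 min compound incubation at RT; HTRF reagents followed, with fluorescence intensity recorded after 1 h.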

Assay [4] is described as follows: qHTS assay to identify small molecule agonists of the hypoxia (HIF-1) signaling pathway - cell viability counter screen (AID 1224844). Also: nearly all actives have a fitted effect of over 50% in size. The method in brief:
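CellTiter-Glo luminescence read-out, 30 min RT, taken in the same wells as the beta-lactamase HRE reporter assay; HRE-bla ME-180 cells, 0.5% dialyzed FBS, 17 hr compound treatment at 37C, 5% CO2.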

Assay [5] in a line: qHTS assay to identify small molecule agonists of H2AX (AID 1224845; active = well fitted activation curve with a large enough effect in the signal ratio in the repeat runs, not every such curve was filed as active; the % refers to the signal ratio). The method in brief:
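Wild-type CHO-K1 cells plated overnight, then exposed 3 hr at 37C to compounds at 15 concentrations (0.76% DMSO). Lysed, then HTRF anti-pH2AX(S139)-cryptate/anti-H2AX-d2 detection after 24 hr at room temperature; emissions 665 and 620 nm.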

The nature of assay [6]: qHTS assay to identify small molecule agonists of H2AX - cell viability counter screen (AID 1224847). Also: top concentration of the series differs between compounds; nearly all actives have a fitted effect of over 30% in size. The method, boiled down:
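Read-out: CellTiter-Glo luminescence, 30 min RT. Cells: wild-type CHO-K1, 1000/well, 10% FBS, plated overnight at 37C. Treatment: 15 concentrations, 3 hr, 37C, 0.76% DMSO.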

Assay [7] can be described thus: qHTS assay to identify small molecule antagonists of the estrogen related receptor (ERR) signaling pathway from Tox21 library (AID 1224848; active = well fitted curve in the direction sought with a large enough effect in the repeat runs; an effect the other way counts as inactive or inconclusive; also: nearly all actives have a fitted effect of over 50% in size). The method, boiled down:
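Tox21 10K compounds in DMSO tested for ERR pathway antagonism in NTP's ERR cell line; 18 h, 37 C exposure; ONE-Glo luminescence.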

A short description of assay [8]: qHTS assay to identify small molecule agonists of the estrogen related receptor (ERR) signaling pathway from Tox21 library (AID 1224849). Also: nearly all actives have a fitted effect of over 15% in size. The conditions noted are these: ERR reporter cell line, ONE-Glo luciferase, 18 h; at 92.4 µM (top of the series) unless noted. The method in brief:
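Luminescence readout (ONE-Glo, 30 min RT) after 18 h compound exposure at 37 C of NTP-supplied ERR reporter cells; cells were plated 6 h before compound addition by pin tool.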

Assay [9] is described as follows: qHTS assay to identify small molecule antagonists of the estrogen related receptor signaling pathway with the pleiotropic PPARgamma coactivator (PGC) from Tox21 10K library (AID 1224841; call rule not given here; also: actives are mostly falling curves and most rising ones were filed inactive; nearly all actives have a fitted effect of over 50% in size). The method in brief: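 Luminescence read-out (One-Glo luciferase reagent, 30 min at room temperature) from PGC/ERR cells exposed to DMSO-dissolved test compounds for 18 h at 37 C; cells, 2,000 per well, had been preincubated 6 h before compound transfer.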

Assay [10] in a line: qHTS assay to identify small molecule agonists of the hypoxia (HIF-1) signaling pathway (AID 1224846; active = well fitted activation curve with a large enough effect in the signal ratio in the repeat runs, not every such curve was filed as active; the % refers to the signal ratio). The method in brief: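 Beta-lactamase FRET read-out (CCF4-AM substrate) from ME-180 cells carrying an HRE-driven bla reporter, after 17 hrs compound exposure at 37C/5% CO2. Cells were seeded at 2,000 per well in 0.5% dialyzed FBS medium and preincubated 5 hrs.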

A number with no mark means an inactive call. Inconclusive results are not listed. The source made the active and inactive calls. Unless noted, calls follow the shape of the full dose curve.
% is scaled to controls: 0 for no effect and ±100 for the full control effect.

Thyrotropin receptor (Homo sapiens), sequence (P16473 whole entry, looked up): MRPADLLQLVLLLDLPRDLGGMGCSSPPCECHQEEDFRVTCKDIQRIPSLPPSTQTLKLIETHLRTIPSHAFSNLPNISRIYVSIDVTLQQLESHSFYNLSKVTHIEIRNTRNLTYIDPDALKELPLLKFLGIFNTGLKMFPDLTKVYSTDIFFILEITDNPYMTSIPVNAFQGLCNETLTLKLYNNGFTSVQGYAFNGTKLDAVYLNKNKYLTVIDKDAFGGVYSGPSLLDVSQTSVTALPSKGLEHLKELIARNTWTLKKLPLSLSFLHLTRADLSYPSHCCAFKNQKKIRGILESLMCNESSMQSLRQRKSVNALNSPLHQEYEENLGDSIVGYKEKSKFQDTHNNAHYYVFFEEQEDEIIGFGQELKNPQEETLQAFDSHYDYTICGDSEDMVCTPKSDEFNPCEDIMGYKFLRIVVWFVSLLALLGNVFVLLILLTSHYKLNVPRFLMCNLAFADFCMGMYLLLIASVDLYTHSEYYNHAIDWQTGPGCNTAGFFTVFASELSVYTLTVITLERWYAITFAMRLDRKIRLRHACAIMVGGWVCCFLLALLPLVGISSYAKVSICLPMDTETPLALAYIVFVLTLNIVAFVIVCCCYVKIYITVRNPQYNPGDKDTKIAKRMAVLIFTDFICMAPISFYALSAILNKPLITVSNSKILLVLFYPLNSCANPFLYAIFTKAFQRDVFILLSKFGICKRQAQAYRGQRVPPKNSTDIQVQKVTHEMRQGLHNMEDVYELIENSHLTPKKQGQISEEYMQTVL

On to `CC(C)(CO)C(O)C(=O)NCCCO` (centres undefined), for which the result in assay [1], in [2], in assay [3], in [4], in [5] and in [6] was inactive. Also, in assay [7], the Potency result is “inactive”. The activity change, positive = activation in assay [8] is 0.356%.

On to `CC/C=C\CCOC(=O)c1ccccc1O`, for which the outcome in assay [1], in [9], in assay [2], in [4], in [5] and in assay [10] was inactive. The Potency entry in assay [7] was “inactive”. In assay [8], the activity change, positive = activation was 2.25%.

For the compound `C=CCCCCCCCC`, the compound was called inactive in [1], in [3], in [4], in [5], in assay [10] and in assay [6].

Turning to `CC(C)C[C@@H]1[C@H](c2ccccc2)OC(=O)N1CCCN1CCCCCC1`, the outcome in assay [1], in assay [9], in assay [2], in assay [4], in [5] and in assay [10] was inactive. In addition, the compound was classed as inactive in assay [6]. Moreover, the Potency result in assay [7] is “inactive”. The activity change, positive = activation in assay [8] was 0.937% [at 42.5 µM].

As to `CN(C)CCCO[C@@H]1[C@H]2OC(C)(C)O[C@H]2O[C@@H]1C(O)CO` (some centres undefined), the result in assay [1], in assay [9], in assay [2], in [4], in [5] and in assay [6] was inactive. Besides, in assay [7], the Potency result was “inactive”. Besides, the activity change, positive = activation in assay [8] is 6.19% [at 42.5 µM].

Consider `C=CCOC(=O)CCCCCC`, for which the call in assay [1], in assay [3], in assay [4], in assay [5] and in [10] was inactive.

For the compound `O=C=NCC1CCCC(CN=C=O)C1` (centres undefined), the outcome in [1], in assay [3], in [4], in assay [5] and in assay [10] was inactive.

Consider `OC[C@@H](O)C(O)[C@@H](O)CO` (some centres undefined), for which the compound was classed as inactive in assay [1], in assay [9], in assay [2], in assay [4], in assay [5] and in [10]. Besides, the compound was called inactive in assay [6]. For the same compound, in assay [7], the Potency entry is “inactive”. Besides, the activity change, positive = activation in assay [8] is 9.91%.

Consider `O=C(O)CCCCCC(=O)O`, for which the result in [1], in assay [9], in assay [2], in assay [4], in assay [5] and in assay [10] was inactive. In addition, the result in [6] was inactive. Also, the Potency result in [7] is “inactive”. For the same compound, the activity change, positive = activation in assay [8] was 1.8%.

On to `ONc1ccccc1`, for which the call in [1], in [9], in [3], in assay [4], in assay [5] and in assay [10] was inactive. In addition, in assay [6], the outcome was inactive. Moreover, in [7], the Potency result is “inactive”. Also, the activity change, positive = activation in assay [8] is 20.7% (active).

`CCO[Si](CC)(OCC)OCC`: the call in assay [1], in assay [3], in [4], in assay [5] and in [10] was inactive.

Take `CC(O)COC(C)(C)C` (centres undefined): the outcome in [1], in assay [3], in [4], in assay [5], in assay [10] and in assay [6] was inactive.

Regarding `Cc1c(N)cccc1Cl`, the call in [1], in assay [3], in [4], in assay [5], in assay [10] and in assay [6] was inactive.

As to `COP(=O)(O)OP(=O)(O)OC`, the call in [1], in [3], in assay [4], in assay [5], in [10] and in assay [6] was inactive.

Consider `O=C(O)[C@H](O)c1ccccc1`, for which the compound was called inactive in [1], in assay [3], in [4], in assay [5], in [10] and in assay [6].

As for `CCC(C)C(C)=O` (centres undefined), the compound was called inactive in [1], in assay [3], in [4], in assay [5], in [10] and in assay [6].

In the case of `CCCCOCC(C)O` (centres undefined), the compound was classed as inactive in assay [1], in assay [3], in assay [4], in assay [5], in [10] and in [6].

Take `CNCCS(=O)(=O)O`: the compound was classed as inactive in assay [1], in assay [3], in [4], in assay [5], in assay [10] and in assay [6].

As to `CO[Si](CCCn1c(=O)n(CCC[Si](OC)(OC)OC)c(=O)n(CCC[Si](OC)(OC)OC)c1=O)(OC)OC`, the compound was called inactive in assay [1], in assay [3], in [4], in assay [5], in assay [10] and in [6].

`CC(=O)CCc1ccc(OC(C)=O)cc1`: the compound was called inactive in assay [1], in assay [3], in assay [4], in assay [5], in assay [10] and in assay [6].

For `CCCCCc1cccc(=O)o1`, the call in assay [1], in assay [3], in assay [4], in assay [5], in assay [10] and in assay [6] was inactive.

On to `CC(S)C(C)S` (centres undefined), for which the call in assay [1], in [3], in [4], in assay [5], in assay [10] and in assay [6] was inactive.

Turning to `Cc1cccc(Cl)c1`, the call in assay [1], in assay [3], in [4], in [5], in [10] and in assay [6] was inactive.

`COC(=O)c1cc(Cl)cc(Cl)c1`: the call in [1], in assay [3], in assay [4], in assay [5], in assay [10] and in assay [6] was inactive.

In the case of `CCOc1cccc(N)c1`, the compound was classed as inactive in assay [1], in [3], in [4], in assay [5], in assay [10] and in assay [6].

On to `NCC1(Cc2noc(=O)[nH]2)CCCCC1`, for which the outcome in assay [1], in assay [3], in [4], in assay [5], in assay [10] and in assay [6] was inactive.

Regarding `CC(C)CO`, the compound was classed as inactive in assay [1], in assay [3], in assay [4], in assay [5], in [10] and in [6].

As to `O=[N+]([O-])c1c(Cl)cc(Cl)cc1Cl`, the call in assay [1], in assay [3], in assay [4], in assay [5], in assay [10] and in [6] was inactive.

Consider `C[C@@H](O)C(=O)O`, for which the compound was classed as inactive in [1], in assay [3], in [4], in [5], in [10] and in assay [6].
